The record followed here is PubChem BioAssay AID493244 (The Scripps Research Institute Molecular Screening Center, 2011).

Molecules are shown by their SMILES. About 390 (0.11%) of roughly 340,000 compounds were called active.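 The calls were made as follows: active = inhibition above the mean inhibition of all tested compounds plus 3 SD (cut at about 17% in these data); inactive = the rest.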 Only a selection was taken, and actives are over-represented in it overall.

The test concerns the target Troponin I, cardiac muscle (Homo sapiens) + Troponin T, cardiac muscle (Homo sapiens) + Troponin C, slow skeletal and cardiac muscles (Homo sapiens) (UniProt P19429+P45379+P63316). Kind of test: cardiac RTF calcium sensitivity inhibitors, primary screen, biochemical, IANBD-TnC fluorescence, EC70 calcium (AID 493244).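 Also: assay run at fixed EC70 calcium of 1.6 mM.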 To be noted: IANBD-labeled cardiac RTF, Ca2+ fluorescence; at 7.15 µM; active compounds read high.
Turning to `COc1ccc2c(c1O)-c1cccc3c1[C@@H](C2)N(C)CC3`, the inhibition was 4.82% (inactive).

Regarding `COC1=C[C@@H]2[C@@H]3Cc4ccc(OC)c(O)c4[C@]2(CCN3C)CC1=O`, the inhibition was 19.3% (active).

As for `Cc1ccc(-c2nc3ccccc3c(=O)n2-c2ccc(Br)cn2)cc1`, the inhibition was -6.33% (inactive).

For `COC(=O)C1=C(c2ccccc2)C[C@@H]2CC[C@H]1N2C(=O)N1CCCCC1`, the inhibition is 4.81% (inactive).

As for `COc1ccc2c(c1)[C@]13CCCCC1C(C2)N(C)CC3` (stereo not given in full), the inhibition is -1.69% (inactive).
